Reference: PubChem BioAssay AID743269 (The Scripps Research Institute Molecular Screening Center, 2014)
In all, about 370,000 compounds went through this assay and about 2,400 (0.65%) were called active.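 The calls were made as follows: active = inhibition above the screen-wide mean plus 3 SD (cut at about 13% in these data); inactive = the rest.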 The sample as a whole holds a higher share of actives than the screen did.

Tested on: HIV-1 integrase (with human LEDGF/p75)
Experiment: blockers of LEDGF/p75-dependent integrase strand transfer – biochemical, TR-FRET, high throughput, primary screen (AID 743269);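 also: signal is the Cy5 over europium emission ratio at 671 and 618 nm; 0% = plate median of compound wells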
Details: TR-FRET IN-LEDGF/p75 DNA integration, Eu/Cy5; at 3.7 µM; hits give high values

inhibition, inactive:
Cc1ccc(C2=CCN(C)C(=O)N2c2ccc(Cl)cc2)cc1 0.69%
COC(=O)c1cc(S(=O)(=O)N2CCN(c3ccccc3C)CC2)cn1C -0.95%
CCOC(=O)[C@]12CCCCC/C=C\1N(Cc1ccc(OC)cc1)C(=O)[C@H]2CC(=O)NCCCN1CCCC1=O -3.19%
C=CCN1C(=O)[C@@H](CC(=O)NCC2CCCCC2)[C@]2(C(=O)OC)CCCCC=C12 0.59%
O=C(CO/N=C/c1ccccc1O)NNC(=O)c1ccccc1Cl 3.91%
CCOC(=O)[C@]12CCCCC/C=C\1N(Cc1ccc(OC)cc1)C(=O)[C@H]2CC(=O)N1CCOCC1 -1.27%
N#CCC[C@H]1CC[C@]2(CCCN(Cc3ccc(Cl)cc3)C2)O1 0.5%
CCC(=O)c1c(CC)c2n3c1=CC[C@H]3CC(Br)C=2 (some centres not stated) -2.29%
CCOC(=O)C(=O)N(Cc1ccccc1)c1ccccc1C(=O)Nc1cc(OC)ccc1OC 0.37%
Cc1cc(C)cc(C(=O)NC(=S)Nc2ccc3[nH]c(=O)[nH]c3c2)c1 3.15%
Cc1csc(=O)n1CCC(=O)OCC(=O)Nc1ccc(N2CCOCC2)cc1 1.07%
FC(F)(F)c1cccc(Cn2ccc3ccc(-c4ccc5ccn(Cc6ccccc6)c5c4)cc32)c1 3.37%
COc1ccc(NC(=O)N2CCCC2C(=O)NCc2ccccc2Cl)cc1 (configuration not stated) -4.21%
CCOCCOC(=O)C1=C(C)N(C)C(=O)NC1c1ccccc1F (configuration not stated) -1.24%
O=C1OC(NC(=O)c2ccccc2)C(N2CCOCC2)=C1Cl (configuration not stated) 1.92%
COc1ccc(C(=O)OCCN(C)C2CN(Cc3cn(Cc4cccc(C)c4)nn3)S(=O)(=O)C2)cc1OC (configuration not stated) 4.74%
CC(c1ccc(N)cc1)c1cn(C)c2ccccc12 (configuration not stated) -3.68%
O=C1C(=O)N(Cc2ccc(-c3ccsc3)cc2)c2ccc(OC(F)(F)F)cc21 0.06%
CC(C)CNC(=O)COC(=O)/C=C/c1ccco1 0.15%
CCCC1CCC2(CCCN2CCOC(=O)NCc2ccccc2)CC1 (configuration not stated) -0.38%
O=S1(=O)c2ccc(N3CCN(Cc4ccccc4F)CC3)cc2Oc2ccccc2CN1Cc1cn(Cc2ccc(Cl)cc2)nn1 3.58%
CCCCCN1CCCCC(NC(=O)C(C)CCC)C1=O (configuration not stated) -0.51%
COC(=O)[C@@]12CCCCC=C1N(CCc1ccc(Cl)cc1)C(=O)[C@H]2CC(=O)NCc1ccc(OC)c(OC)c1 2.21%
CCOC(=O)C1=C(C)c2ccccc2OC1C(=O)OCC (configuration not stated) 0.5%
COc1cccc(CSc2nnc(-c3cccnc3)n2Cc2ccccc2)c1 -2.05%
CCCCOCCCNC(=O)C[C@H]1C[C@@]2(C(=O)OC)C(=C[C@H](C(C)(C)C)O[C@@H]2C)N(CCc2ccc(OC)c(OC)c2)C1=O 2.16%
COc1ccc2c(c1)CN1CN(CCc3ccccc3)S(=O)(=O)CC21 (configuration not stated) 3.16%
COC(=O)[C@]12C[C@H](CC(=O)NCc3ccccc3)C(=O)N(CCC3=CCCCC3)C1=C[C@H](C(C)C)O[C@@H]2C1CC1 -3.27%
Cc1ccc(C)c(-c2nnc(NC(=O)CS(=O)(=O)c3ccccc3)o2)c1 -2.12%
Cc1cc(NS(=O)(=O)c2ccc(NC(=O)CSc3nnc(-c4ccc(C(C)(C)C)cc4)n3Cc3ccco3)cc2)nc(C)n1 2.06%
Cc1ccc(-n2c(SCC(=O)Nc3cccc4ccccc34)nnc2-c2ccco2)cc1 1.78%
O=C(CN1C(=O)c2ccccc2S1(=O)=O)N1CCc2ccccc21 -3.85%
O=C1CC(c2ccc3c(c2)OCO3)N=C2N(CC3CC3)C/C(=C/c3ccccc3)N12 (configuration not stated) -0.65%
CC(=O)Nc1ccc(NC(=O)CSc2nnc(COc3ccccc3C)n2CC2CCCO2)cc1 (configuration not stated) -8.13%
CN1C[C@]2(C=C3CCCCC3n3c(=O)n(-c4ccccc4)c(=O)n32)N=C1NC(=O)c1ccccc1 (some centres not stated) 0.62%
O=C(NCCc1c[nH]c2ccccc12)OCc1cn(-c2c(F)cccc2F)nn1 4.42%
CC(C)(C)c1ccc(C(=O)Nc2cc(Cl)c(Br)cc2C(=O)O)cc1 5.86%
COC(=O)C1CN(CC(C)C)CCS(=O)(=O)N1Cc1ccc(F)cc1 (configuration not stated) -4.4%
COC(=O)c1cc(S(=O)(=O)N2CCN(C(=O)C3CCCO3)CC2)cn1C (configuration not stated) 8.59%
CC1CN(/C=C/C(=O)C(F)(F)F)CC(C)O1 (configuration not stated) 1.92%
O=[N+]([O-])c1ccc(NS(=O)(=O)c2ccccc2)c(Cl)c1 7.69%
Cc1ccc(Cn2cc(CN3[C@@H](CC(C)C)COc4ccc(Cl)cc4S3(=O)=O)nn2)cc1 1.01%
COc1ccc(C2NC(=O)N(C)C(C)=C2[N+](=O)[O-])cc1 (configuration not stated) -0.24%
CCCNC(=O)Nc1ccc2c(c1)C(=O)N(C)[C@H]1CC[C@H](CC(=O)NCC3CCCCC3)O[C@@H]1CO2 -2.65%

inhibition, active:
CCOC(=O)c1ccc(Nc2cc3ccccc3c(=O)[nH]2)cc1 15.5%
COc1cc(NC(=O)COC(=O)c2ccc([N+](=O)[O-])s2)cc(OC)c1OC 32.2%
Cc1cc(C(=O)NN=C/C=C/c2ccco2)n[nH]1 15.1%
Cc1ccc(-c2nn(-c3ccccc3)cc2/C=C2\SC(=S)N(CCCCCC(=O)O)C2=O)o1 13.6%
c1ccc(C2=Nc3cccc4cccc(c34)N2)cc1 15.3%
CCN(CC)CCOc1ccc2c(c1)C(=NNC(=O)c1ccccn1)c1cc(OCCN(CC)CC)ccc1-2 19.1%
CCOC(=O)/C(C#N)=C\c1c(C)cc(C)c(COC(C)=O)c1C 15.8%
O=C(COC(=O)CCC(=O)c1cccs1)NCc1ccco1 38.8%
CCc1cc2c(SCC(=O)Nc3ncc(Cl)c(C)c3Cl)ncnc2s1 44.2%
Nc1ccc2nc3c(=O)[nH]c(=S)[nH]c3nc2c1 39.9%
O=C(Nc1nc(-c2ccco2)c(-c2ccco2)s1)c1ccco1 68.8%
Cc1cc(Oc2ccc(Cl)cc2)nc(SCC(=O)c2ccccc2)n1 35.9%
Cc1cc(C)c2nc(-c3ccco3)cc(C(=O)O)c2c1 57.2%
